CHT block: inhibitors of human choline transporter CHT; 0.86% of 310,000 active; CHT-expressing cells, membrane potential dye, choline response; hits give low values; B-score at 10 µM; High affinity choline transporter 1 (Homo sapiens), Q9GZV3;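 active means B-score over 3 SD under the library average, and starting fluorescence ratio not unusually high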;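 further: choline stimulus applied at its EC90 after an EC20 pre-addition; B-score computed on integrated fluorescence ratio after choline addition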
VLA-4 inh: inhibition in human VLA-4 binding assay, primary screen, VLA-4 allosteric modulator project, MLPCN library, flow cytometry, VLA-4 expressing cells; Integrin alpha-4 (Homo sapiens), P13612; ligand binding flow cytometry; inhibition, % (about 7 µM as worked out from the volumes in the protocol); 0.2% of 330,000 active; AID 2557, 2010; in the data active means inhibition above about 50%
Target sequence (P13612 whole entry, looked up): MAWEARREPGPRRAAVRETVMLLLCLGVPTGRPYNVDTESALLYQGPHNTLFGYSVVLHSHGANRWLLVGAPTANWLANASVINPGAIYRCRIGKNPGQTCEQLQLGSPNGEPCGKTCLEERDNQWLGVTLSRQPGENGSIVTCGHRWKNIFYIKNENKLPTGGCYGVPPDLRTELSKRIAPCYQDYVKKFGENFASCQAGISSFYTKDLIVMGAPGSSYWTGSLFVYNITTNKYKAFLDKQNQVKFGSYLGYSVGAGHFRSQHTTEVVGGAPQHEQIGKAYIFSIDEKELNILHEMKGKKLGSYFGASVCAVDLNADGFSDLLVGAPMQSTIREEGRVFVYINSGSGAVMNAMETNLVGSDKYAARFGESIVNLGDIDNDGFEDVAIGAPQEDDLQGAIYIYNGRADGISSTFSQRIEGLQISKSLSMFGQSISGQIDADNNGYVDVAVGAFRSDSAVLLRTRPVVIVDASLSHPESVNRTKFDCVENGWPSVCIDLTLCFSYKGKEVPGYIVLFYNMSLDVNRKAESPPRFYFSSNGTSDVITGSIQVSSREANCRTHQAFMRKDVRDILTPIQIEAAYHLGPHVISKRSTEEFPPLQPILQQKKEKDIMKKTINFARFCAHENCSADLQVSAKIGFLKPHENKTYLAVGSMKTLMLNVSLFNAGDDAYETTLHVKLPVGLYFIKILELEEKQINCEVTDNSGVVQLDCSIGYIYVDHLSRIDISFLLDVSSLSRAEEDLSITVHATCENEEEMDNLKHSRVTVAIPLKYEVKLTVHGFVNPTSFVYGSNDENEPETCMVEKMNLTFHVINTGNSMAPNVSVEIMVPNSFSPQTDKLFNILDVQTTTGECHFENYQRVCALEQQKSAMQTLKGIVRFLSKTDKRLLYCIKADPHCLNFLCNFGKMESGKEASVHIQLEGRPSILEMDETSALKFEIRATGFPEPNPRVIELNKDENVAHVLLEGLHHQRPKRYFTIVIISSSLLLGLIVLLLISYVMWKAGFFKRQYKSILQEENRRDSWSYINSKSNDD
HIF act: HIF pathway transcriptional activators, primary screen, cell-based, U2OS HRE-luciferase, luminescence. U2OS HRE-luciferase reporter; normalized: DMSO 0%, desferrioxamine 100%. activation, % at 7.5 µM (by protocol). 0.32% of 300,000 active. AID 1910, 2009;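 active means mean activation of at least 10% of the iron chelator positive control signal, with at least half of replicates also reaching 10%; inconclusive means mean and replicate majority disagree about reaching 10%; inactive means mean and most replicates under 10%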
AI-2 QS mod: Vibrio harveyi AI-2 quorum sensing modulators, primary screen, JMH597 strain, luminescence/OD600 ratio; Vibrio harveyi JMH597 AI-2 luminescence/OD600 ratio, 9 h; hits give low values; strain lacks LuxN and CqsS sensors; 0 = neutral-control median; activity change, % at 7.5 µM; 0.4% of 300,000 active; AID 2094, 2009; in the data active means activity change below about -75%, passing the limit was not always enough; inconclusive means no clear call, values can overlap the other calls;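 further: luminescence divided by OD600 gain over 9 h not by final OD600 alone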
CHT PAM: CHT positive allosteric modulators, primary screen, cell-based, membrane potential dye, choline EC20; High affinity choline transporter 1 (Homo sapiens), Q9GZV3; CHT-expressing cells; hits give high values; LV-AA mutant CHT in HEK293 cells; B-score at 10 µM; 0.49% of 310,000 active; AID 488977, 2010;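 active means initial fluorescence not abnormally high and integrated response B-score, plate-corrected, over 3 SD above library mean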
Platelet DG rel: inhibitors of platelet dense granule secretion, primary screen, cell-based, MLPCN, human platelets; human platelet-rich plasma, SFLLRN dense granule ATP release, luminescence; 0.22% of 300,000 active; inhibition, %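 (compounds screened at 7.5 µM in platelet-rich plasma)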; AID 1663, 2009;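 active means mean replicate score, as percent of positive control, at or above 50; inconclusive means mean below 50 but at least one replicate at or above 50; inactive means mean and every replicate below 50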
CHT block conf: CHT inhibitors, confirmation, cell-based, membrane potential dye, duplicate; CHT-expressing cells, choline membrane potential dye; LV-to-AA substituted CHT, HEK293 cells; 70% of 2,400 active; shares compounds with CHT block; CHT activity remaining % of control (hits give low values), % at 10 µM;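 active means choline transporter activity left, mean of duplicates at 10 µM, below buffer-only control mean minus 3 SD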;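 further: depolarization triggered by choline at its EC90 following an EC20 pre-addition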
HEK293 CHT ctr: membrane potential effects in parental HEK293, counter-screen for CHT inhibitor project, cell-based, membrane potential dye; choline response; active = decrease or increase beyond buffer ±3SD; shares compounds with CHT block; membrane potential ratio readout (active if shifted either direction beyond buffer ±3SD; no single direction) at 10 µM; AID 493222, 2011; 4% of 2,400 active;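 further: parental cells lack the transporter so any hit is non-specific; ratio is peak minus trough fluorescence over baseline after EC90 choline challenge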
Hits are given with their value. Compounds with a hit are over-represented: about 2.2% of the library has one in this group of screens.

Screening CCn1cc(C(=O)NCCCN2CCC(C)CC2)c(=O)c2cc(S(=O)(=O)N(C)C3CCCCC3)ccc21 returned CHT block -6.49, VLA-4 inh inactive, HIF act inactive, AI-2 QS mod inactive, CHT PAM inactive, Platelet DG rel inactive, CHT block conf 38.7% and HEK293 CHT ctr inactive.
C=CCn1c(SCC(=O)c2ccc(OC)cc2)nnc1-c1ccc2c(c1)OCO2 was read as CHT block -15, VLA-4 inh inactive, HIF act inactive, AI-2 QS mod inactive, CHT PAM inactive, Platelet DG rel inactive, CHT block conf inactive and HEK293 CHT ctr inactive.
Screening COc1ccc(CCNC(=O)c2nnn(CC(=O)Nc3cccc(F)c3)c2N)cc1OC returned CHT block inactive, VLA-4 inh inactive, HIF act inactive, AI-2 QS mod inactive, CHT PAM inactive and Platelet DG rel inactive.
For CC(/C=C1\NC(=S)NC1=O)=C\c1ccccc1 the results were CHT block -5.45, VLA-4 inh inactive, HIF act inactive, AI-2 QS mod inactive, CHT PAM inactive, Platelet DG rel inactive, CHT block conf 67.6% and HEK293 CHT ctr inactive.
CC1CCCCC1NC(=O)c1cccc(N2C(=O)C3C4C=CC(C4)C3C2=O)c1 (stereo not drawn) was read as CHT block -8.4, VLA-4 inh inactive, HIF act inactive, AI-2 QS mod inactive, CHT PAM inactive, Platelet DG rel inactive, CHT block conf 28% and HEK293 CHT ctr inactive.
For O=[N+]([O-])c1cccc2c(S(=O)(=O)N3CCOCC3)cccc12 the results were CHT block inactive, VLA-4 inh inactive, HIF act inactive, CHT PAM inactive and Platelet DG rel inactive.
N#Cc1ccccc1NC(=O)C(=O)NCCCN1CCCC1=O was read as CHT block inactive, VLA-4 inh inactive, HIF act inactive, AI-2 QS mod inactive, CHT PAM inactive and Platelet DG rel inactive.
For CCOC(=O)c1cc(-c2ccc(/C=C3/C(=O)N(c4ccc(C(=O)O)cc4)N=C3C)o2)ccc1Cl the results were CHT block inactive, VLA-4 inh inactive, HIF act inactive, AI-2 QS mod inactive, CHT PAM inactive and Platelet DG rel inactive.
Screening CCN(CC)C(=O)c1ccc(COc2ccccc2Br)o1 returned CHT block -8.2, VLA-4 inh inactive, HIF act inactive, AI-2 QS mod inactive, CHT PAM inactive, Platelet DG rel inactive, CHT block conf 58% and HEK293 CHT ctr inactive.
COc1ccc(CNc2ncnc3c2[nH]c2ccccc23)cc1 was read as CHT block inactive, VLA-4 inh inactive, HIF act inactive, AI-2 QS mod inactive, CHT PAM inactive and Platelet DG rel inactive.
Screening CCn1cc(C(=O)NCCCN2CC(C)CC(C)C2)c(=O)c2cc(S(=O)(=O)N(C)C3CCCCC3)ccc21 (stereo not drawn) returned CHT block -4.98, VLA-4 inh inactive, HIF act inactive, AI-2 QS mod inactive, CHT PAM inactive, Platelet DG rel inactive, CHT block conf 44.8% and HEK293 CHT ctr 2.94.
`COC(=O)C1=C(C(=O)OC)[C@@H]2N(C)c3ccc(OC)cc3[C@@]23C[C@@H](C(=O)OC)N=C3N1` gave CHT block inactive, VLA-4 inh inactive, HIF act inactive, AI-2 QS mod inactive, CHT PAM inactive and Platelet DG rel inactive.
COc1ccc(C(=O)NC2CCN(Cc3c(F)cccc3Cl)CC2)cc1OC was read as CHT block inactive, VLA-4 inh inactive, HIF act inactive, AI-2 QS mod inactive, CHT PAM inactive and Platelet DG rel inactive.
`Cc1ccc(S(=O)(=O)CC(O)COc2ccc(F)cc2Cl)cc1` (stereo not drawn) gave CHT block -6.65, VLA-4 inh inactive, HIF act inactive, AI-2 QS mod inactive, CHT PAM inactive, Platelet DG rel inactive, CHT block conf 54.2% and HEK293 CHT ctr inactive.
Screening Cc1ccc(-c2nn(-c3ccccn3)c(=O)c3ccccc23)cc1 returned CHT block -5.2, VLA-4 inh inactive, HIF act inactive, AI-2 QS mod inactive, CHT PAM inactive, Platelet DG rel inactive, CHT block conf 67% and HEK293 CHT ctr inactive.
Cc1cccc(C(=O)OCC(=O)c2c(C)[nH]c3ccccc23)c1O was read as VLA-4 inh inactive.
CCc1nnc(NC(=O)c2nc(S(=O)(=O)Cc3ccc(C)cc3)ncc2Cl)s1 was read as CHT block -8.3, VLA-4 inh inactive, HIF act inactive, AI-2 QS mod inactive, CHT PAM inactive, Platelet DG rel inactive, CHT block conf 31.9% and HEK293 CHT ctr inactive.
Cc1ccc(Nc2cc(C(=O)NCCCN3CCOCC3)c3ccccc3n2)cc1C was read as CHT block inactive, VLA-4 inh inactive, HIF act inactive, AI-2 QS mod inactive, CHT PAM inactive, Platelet DG rel inactive, CHT block conf 61.8% and HEK293 CHT ctr inactive.
`CC1CCCN(S(=O)(=O)c2ccc3c(c2)n(C)c(=O)c(=O)n3C)C1` (stereo not drawn) gave CHT block inactive, VLA-4 inh inactive, HIF act inactive, AI-2 QS mod inactive, CHT PAM inactive and Platelet DG rel inactive.
`CCCCn1c(CN2CCN(c3ccccc3)CC2)nc2c1c(=O)n(C)c(=O)n2C` gave CHT block -9.6, VLA-4 inh inactive, HIF act inactive, AI-2 QS mod inactive, CHT PAM inactive, Platelet DG rel inactive, CHT block conf -41.9% and HEK293 CHT ctr inactive.
`Cc1nc(-c2ccccc2)cc(N2CCCC2)n1` gave CHT block inactive, VLA-4 inh inactive, HIF act inactive, AI-2 QS mod inactive, CHT PAM inactive and Platelet DG rel inactive.
`CC(C)(C)S(=O)(=O)/C(C#N)=N/Nc1ccc(Cl)cc1` gave CHT block -5.5, VLA-4 inh inactive, HIF act inactive, AI-2 QS mod inactive, CHT PAM inactive, Platelet DG rel inactive, CHT block conf 46.7% and HEK293 CHT ctr inactive.
`Cc1ccc(OCc2cc(C(=O)NC(C)Cc3cccnc3)no2)cc1C` (stereo not drawn) gave CHT block inactive, VLA-4 inh inactive, HIF act inactive, AI-2 QS mod inactive, CHT PAM inactive and Platelet DG rel inactive.
CCc1cc2c(NCc3ccco3)ncnc2s1 was read as CHT block -6.6, VLA-4 inh inactive, HIF act inactive, AI-2 QS mod inactive, CHT PAM inactive, Platelet DG rel inactive, CHT block conf 50% and HEK293 CHT ctr inactive.
